The values that follow come from PubChem BioAssay (NCATS).

Experiment [1] can be described thus: qHTS for Inhibitors of the Functional Ribonucleoprotein Complex (vRNP) of Lymphocytic Choriomeningitis Arenaviruses (LCMV): Viability assay - alamar blue signal for LCMV Primary Screen (AID 1347085; calls by dose curve; tested in HEK293 reporter line; further: nearly all actives have a fitted effect of over 80% in size). (In qHTS, concentration-response curves come from the screen itself.)
Experiment [2] has as its target Nucleoprotein (Lymphocytic choriomeningitis virus (strain Armstrong)) (UniProt P09992). The experiment is described as follows: qHTS for Inhibitors of the Functional Ribonucleoprotein Complex (vRNP) of Lymphocytic Choriomeningitis Arenaviruses (LCMV): LCMV Primary Screen - GLuc reporter signal (AID 1347086; calls by dose curve; further: nearly all actives have a fitted effect of over 70% in size).
Experiment [3] is described as follows: qHTS of pediatric cancer cell lines to identify multiple opportunities for drug repurposing: Primary screen for TC32 cells (AID 1347089). Further: nearly all actives have a fitted effect of over 60% in size. The method, boiled down: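 TC32 cells, 500-1,000/well in growth medium, compound-treated 48 h at 37 °C; viability from CellTiter-Glo luminescence. Primary screen: MIPE 11-point (0.78 nM–46 µM final), NPC 8-point (0.59 nM–46 µM final); confirmatory at 11-point dilutions.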

The nature of experiment [4]: qHTS of pediatric cancer cell lines to identify multiple opportunities for drug repurposing: Primary screen for DAOY cells (AID 1347090). Further: nearly all actives have a fitted effect of over 55% in size. The method, boiled down: (§1)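 Viability measured as metabolically active cells via CellTiter-Glo luminescence following 48 hours of compound exposure, 11-point dilutions in confirmatory testing. 500-1,000 cells/well plated 5 hours before dosing; controls were DMSO and 2.3 µM bortezomib.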

Experiment [5] can be described thus: qHTS of pediatric cancer cell lines to identify multiple opportunities for drug repurposing: Primary screen for SJ-GBM2 cells (AID 1347091). An outline of the steps: as §1
The nature of experiment [6]: qHTS of pediatric cancer cell lines to identify multiple opportunities for drug repurposing: Primary screen for A673 cells (AID 1347092). Further: nearly all actives have a fitted effect of over 45% in size. An outline of the steps:
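A673 cells (500-1,000 cells/well) were treated 48 hours at 37 degrees C with compounds at 11-point (0.78 nM to 46 µM) or 8-point (0.59 nM to 46 µM) dilutions. Viability read by CellTiter-Glo luminescence; concentration-response curves fitted.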

The nature of experiment [7]: qHTS of pediatric cancer cell lines to identify multiple opportunities for drug repurposing: Primary screen for SK-N-MC cells (AID 1347093). The method, boiled down:
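Metabolically active cells were quantified by ATP-dependent luminescence (CellTiter-Glo, 15 min at room temperature) following 48 h treatment. Cells had been plated at 500-1,000 per well and settled for 5 h beforehand.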

A short description of experiment [8]: qHTS of pediatric cancer cell lines to identify multiple opportunities for drug repurposing: Primary screen for BT-37 cells (AID 1347094). The method, boiled down: (§2)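 Phenotypic viability qHTS, 48 h compound exposure, CellTiter-Glo luminescence read-out; multi-concentration dosing so that potency and efficacy derive directly from the primary screen's curves.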

Experiment [9] is described as follows: qHTS of pediatric cancer cell lines to identify multiple opportunities for drug repurposing: Primary screen for NB-EBc1 cells (AID 1347095). An outline of the steps:
as §2

The nature of experiment [10]: qHTS of pediatric cancer cell lines to identify multiple opportunities for drug repurposing: Primary screen for U-2 OS cells (AID 1347096). Further: nearly all actives have a fitted effect of over 50% in size. The method, boiled down:
(§3)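 Viability after 48 h compound treatment at 37C, 500-1,000 cells/well, read as ATP luminescence with CellTiter-Glo. Primary screens used 11-point (MIPE, 0.78 nM-46 µM) or 8-point (NPC, 0.59 nM-46 µM) final concentrations; follow-up screens used 11-point dilutions.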

The nature of experiment [11]: qHTS of pediatric cancer cell lines to identify multiple opportunities for drug repurposing: Primary screen for Saos-2 cells (AID 1347097). Further: nearly all actives have a fitted effect of over 40% in size. The method, boiled down: as §2
The nature of experiment [12]: qHTS of pediatric cancer cell lines to identify multiple opportunities for drug repurposing: Primary screen for SK-N-SH cells (AID 1347098). Further: nearly all actives have a fitted effect of over 65% in size. An outline of the steps:
(§4)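 Cells (500-1,000/well) rested 5 h, then received compounds for 48 h; metabolically active cells were measured by CellTiter-Glo luminescence. Final concentrations spanned up to 46 µM (MIPE, 11-point) or 0.59 nM-46 µM (NPC, 8-point) in primary screens, 11-point in follow-ups.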

A short description of experiment [13]: qHTS of pediatric cancer cell lines to identify multiple opportunities for drug repurposing: Primary screen for NB1643 cells (AID 1347099). Further: nearly all actives have a fitted effect of over 50% in size. An outline of the steps:
as §2

Experiment [14] in a line: qHTS of pediatric cancer cell lines to identify multiple opportunities for drug repurposing: Primary screen for LAN-5 cells (AID 1347100). An outline of the steps:
as §3

A short description of experiment [15]: qHTS of pediatric cancer cell lines to identify multiple opportunities for drug repurposing: Primary screen for BT-12 cells (AID 1347101). Further: nearly all actives have a fitted effect of over 25% in size. The method, boiled down: as §4
The nature of experiment [16]: qHTS of pediatric cancer cell lines to identify multiple opportunities for drug repurposing: Primary screen for Rh18 cells (AID 1347102). Further: nearly all actives have a fitted effect of over 65% in size. An outline of the steps: as §3
The nature of experiment [17]: qHTS of pediatric cancer cell lines to identify multiple opportunities for drug repurposing: Primary screen for OHS-50 cells (AID 1347103). Further: nearly all actives have a fitted effect of over 40% in size. The method, boiled down:
as §4

A short description of experiment [18]: qHTS of pediatric cancer cell lines to identify multiple opportunities for drug repurposing: Primary screen for MG 63 (6-TG R) cells (AID 1347105). Further: nearly all actives have a fitted effect of over 50% in size. The method, boiled down: as §2
Experiment [19] in a line: qHTS of pediatric cancer cell lines to identify multiple opportunities for drug repurposing: Primary screen for control Hh wild type fibroblast cells (AID 1347106). Further: nearly all actives have a fitted effect of over 55% in size. An outline of the steps: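 Cells (500-1,000/well) in growth media were settled 5 h at 37 degrees C, then given compounds for 48 h. Viability was read as CellTiter-Glo luminescence. Primary runs used MIPE at 11 points (0.78 nM-46 µM) and NPC at 8 points (0.59 nM-46 µM); follow-ups used 11 points.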

Experiment [20] can be described thus: qHTS of pediatric cancer cell lines to identify multiple opportunities for drug repurposing: Primary screen for RD cells (AID 1347104). Further: nearly all actives have a fitted effect of over 55% in size. An outline of the steps:
as §2

Records with an inconclusive call do not appear. The source made the active and inactive calls. Unless noted, the call rests on the fitted dose curve; in most records, active means well fitted curve in the direction sought with a large enough effect; inconclusive means small, poorly fitted or top-dose-only effect, or another doubt; inactive means no such curve, though single readings can be large; an effect the other way counts as inactive or inconclusive.
Potency means the concentration at half of the fitted maximal effect.

Sequence of Nucleoprotein (Lymphocytic choriomeningitis virus (strain Armstrong)) (P09992 whole entry, looked up): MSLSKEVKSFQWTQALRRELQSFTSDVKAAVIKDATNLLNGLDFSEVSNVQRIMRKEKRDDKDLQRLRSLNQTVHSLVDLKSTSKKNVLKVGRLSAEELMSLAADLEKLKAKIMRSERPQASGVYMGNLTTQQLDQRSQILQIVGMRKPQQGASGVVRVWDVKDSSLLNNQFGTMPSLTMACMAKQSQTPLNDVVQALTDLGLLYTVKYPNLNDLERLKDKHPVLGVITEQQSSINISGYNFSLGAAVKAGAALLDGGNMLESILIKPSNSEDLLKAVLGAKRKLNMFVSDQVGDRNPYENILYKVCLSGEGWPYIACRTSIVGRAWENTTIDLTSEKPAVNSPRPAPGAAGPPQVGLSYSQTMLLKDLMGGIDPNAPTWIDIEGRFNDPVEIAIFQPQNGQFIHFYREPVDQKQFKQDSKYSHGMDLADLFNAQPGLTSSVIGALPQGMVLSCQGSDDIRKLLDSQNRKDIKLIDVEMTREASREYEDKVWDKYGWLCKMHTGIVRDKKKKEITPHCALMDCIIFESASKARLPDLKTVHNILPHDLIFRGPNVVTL

As for `CC1(C)Cc2c(-c3ccccc3)c(-c3ccc(Cl)cc3)c(CC(=O)O)n2C1`, the Potency result in experiment [1] and in experiment [2] was “inactive” each time.

For the molecule `CC(C)N[C@@H]1CCn2c(=O)[nH]c3cccc(c32)[C@@H]1O`, the Potency is 4.85 µM (active) in experiment [1]; 2.73 µM (active) in experiment [2]; 1.18 µM (active) in experiment [4]; 6.62 µM (active) in experiment [5]; 0.833 µM (active) in experiment [6]; 1.05 µM (active) in experiment [7]. In addition, the Potency was 27.3 µM (active) in [8]; 11.8 µM (active) in experiment [10]; 5.26 µM (active) in experiment [11]; 8.57 µM (active) in [12]; 4.18 µM (active) in experiment [13]; 0.743 µM (active) in experiment [14]. In addition, the Potency in experiment [15] was 3.06 µM (active); in experiment [16], 4.69 µM (active); in [17], 1.37 µM (active); in experiment [19], 11.8 µM (active). The Potency result in experiment [3], in [9] and in experiment [18] was “inactive” each time.

Regarding `O=C(O)c1ccccn1`, the Potency result in experiment [1] and in experiment [2] was “inactive” each time.

Take `COc1ccc(C=Cc2cc(OC)c(OC)c(OC)c2)cc1O`: the Potency entry in experiment [1] and in experiment [2] was “inactive” in each case.

As to `CC1=C(C(=O)O)N2C(=O)[C@@H](N)[C@H]2SC1`, the Potency entry in experiment [1], in experiment [2], in experiment [3], in experiment [4], in experiment [5] and in [6] was “inactive” in each case. In addition, the Potency result in experiment [7], in experiment [8], in [9], in experiment [10], in experiment [11] and in experiment [12] was “inactive” each time. Also, the Potency result in experiment [13], in experiment [14], in experiment [15], in [16], in [17] and in [20] was “inactive” in each case. Also, the Potency entry in experiment [18] and in [19] was “inactive” in each case.

Take `NC(N)=NOCCC(N)C(=O)O` (centres undefined): the Potency result in experiment [1] and in experiment [2] was “inactive” each time.

For the molecule `CC[N+]1(CCOC(=O)C(O)(c2ccccc2)c2ccccc2)CCCCC1`, the Potency entry in experiment [1], in experiment [2], in [3], in experiment [4], in experiment [5] and in [6] was “inactive” in each case. Further, the Potency result in [7], in experiment [8], in [9], in [10], in experiment [11] and in experiment [12] was “inactive” throughout. For the same molecule, the Potency result in experiment [13], in experiment [14], in experiment [15], in [16], in [17] and in [20] was “inactive” each time. The Potency entry in experiment [18] and in experiment [19] was “inactive” each time.

For `Cc1cnc(Nc2ccc(F)cc2Cl)nc1-c1c[nH]c(C(=O)N[C@H](CO)c2cccc(Cl)c2)c1`, the Potency is 7.69 µM (active) in experiment [1] and 17.2 µM (active) in experiment [2].

`C[C@@H]1CC[C@@]2(OC1)O[C@H]1C[C@H]3[C@@H]4CC=C5C[C@@H](O[C@@H]6O[C@H](CO)[C@@H](O[C@@H]7O[C@@H](C)[C@H](O)[C@@H](O)[C@@H]7O)[C@H](O)[C@@H]6O[C@@H]6O[C@@H](C)[C@H](O)[C@@H](O)[C@@H]6O)CC[C@]5(C)[C@@H]4CC[C@]3(C)[C@@H]1[C@H]2C`: the Potency entry in experiment [1], in [2] and in experiment [19] was “inactive” throughout. Moreover, the Potency is 13.1 µM (active) in experiment [3]; 7.43 µM (active) in experiment [4]; 5.26 µM (active) in experiment [5]; 3.72 µM (active) in experiment [6]; 1.32 µM (active) in experiment [7]; 6.85 µM (active) in [8]. Besides, the Potency in [9] is 4.69 µM (active); in [10], 9.35 µM (active); in [11], 5.9 µM (active); in experiment [12], 12.1 µM (active); in experiment [13], 5.9 µM (active); in experiment [14] it was 3.72 µM (active). For the same molecule, the Potency in [15] is 6.85 µM (active); in experiment [16] it was 4.18 µM (active); in experiment [17] it was 4.32 µM (active); in experiment [20], 5.9 µM (active); in [18] it was 2.96 µM (active).
